Compound activity as filed in PubChem.
Shown are actives, neighbours in structure and some others; about 1.8% of the full set was active somewhere.
GLP-1R agonist = activates the human GLP-1 receptor; P43220; HEK293 GLP-1R CRE-luciferase, luminescence, 4-6 h; cells express a hypersensitive GLP-1R form; Potency, µM (highest dose often 45.6 µM), actives largely listed as activators; actives 0.007% (n = 380,000); AID 624172
PTHR1 agonist = PTHR1 (human) receptor agonism; Q03431; HEK293 GP2 PTHR1 cells, GloSensor cAMP luminescence, 1 h; Potency, µM (top dose mostly 115 µM), usual class: activators; actives 0.075% (n = 410,000); AID 743266; also: nearly all actives have a fitted effect of over 55% in size
Target sequence (Q03431 whole entry, looked up): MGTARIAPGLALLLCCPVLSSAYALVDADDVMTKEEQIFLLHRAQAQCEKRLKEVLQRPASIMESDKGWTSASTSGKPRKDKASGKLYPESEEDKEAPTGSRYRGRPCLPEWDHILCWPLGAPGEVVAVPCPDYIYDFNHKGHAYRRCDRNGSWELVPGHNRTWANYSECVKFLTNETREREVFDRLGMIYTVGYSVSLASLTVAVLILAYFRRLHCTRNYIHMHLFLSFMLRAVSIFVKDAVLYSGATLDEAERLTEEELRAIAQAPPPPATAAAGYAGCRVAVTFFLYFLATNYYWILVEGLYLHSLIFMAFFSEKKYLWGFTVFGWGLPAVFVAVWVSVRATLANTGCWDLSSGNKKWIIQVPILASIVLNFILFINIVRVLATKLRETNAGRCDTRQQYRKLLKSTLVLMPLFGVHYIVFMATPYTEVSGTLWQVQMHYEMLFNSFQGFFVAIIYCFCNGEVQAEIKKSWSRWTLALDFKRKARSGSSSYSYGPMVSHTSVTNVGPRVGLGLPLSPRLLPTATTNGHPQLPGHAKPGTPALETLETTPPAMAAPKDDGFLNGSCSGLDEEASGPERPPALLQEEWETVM
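HEK-293-derived GP2 cells expressing PTHR1 and a GloSensor cAMP reporter, 3,000/well, plated overnight, given luciferin plus IBMX (each 0.5 mM as added) for 1 h at 37 °C, then compound for 1 h at 37 °C. Luminescence was read after 15 min at room temperature.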
GLP1R inv ag = inverse agonists of human GLP-1 receptor; actives 1.6% (n = 410,000); Potency, µM (doses to about 38.3 µM), most hits filed as inhibitors; HEK293 GLP-1R CRE-luciferase, luminescence, 24 h; GLP-1R form is constitutively active; also: nearly all actives have a fitted effect of over 55% in size
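Inverse agonism was detected as reduced cAMP-driven luciferase luminescence after 24 h compound treatment. The cells were HEK293 clones expressing constitutively active human GLP-1R with the reporter. Reporter-only and GPR119 cell lines served as counterscreen controls.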
GLP1R cytotox = cytotoxicity in counter-screen for GLP-1R inverse agonists. HEK293 cAMP-luciferase reporter cells, luminescence, 24 h. Potency, µM (doses to about 38.3 µM), hits mostly inhibitors. actives 0.13% (n = 410,000). AID 624418;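 also: loss of luciferase light is scored as toxicity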
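1536-well qHTS counterscreen of the MLSMR; 200 cells/uL, 12 h pre-incubation, 23 nL cpd, 24 h at 37 deg C 5% CO2, luciferase detection reagent, 12 min RT, luminescence. Inhibition = undesired.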
RGS4 inh = human RGS4 inhibition; Transcreener GDP fluorescence polarization, RGS4-accelerated GTP hydrolysis; actives 0.039% (n = 390,000); P49798; Potency, µM (highest dose often 114 µM), usual class: inhibitors; also: nearly all actives have a fitted effect of over 75% in size
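MLSMR compounds (23 nl, pin-transferred) preincubated 10 min at room temperature with a 500nM (2x) first reagent, then RGS4 at 900nM (2x) plus Transcreener GDP mix added; fluorescence polarization (620/688 nm) read before and after 90 min at 30 °C.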
GCN5L2 inh = GCN5L2 (KAT2A) acetyltransferase inhibition; GCN5L2 HAT assay, ThioGlo1 CoA-SH fluorescence; Potency, µM (series often up to 58.9 µM), usual class: inhibitors; actives 0.21% (n = 390,000); AID 504327; Q92830
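Free CoA generated was detected with ThioGlo1 (50uM) fluorescence at Ex340nm/Em540nm, read immediately and after 20 min at room temperature. Enzyme, 20 nM in HEPES pH 7.5 buffer, saw compounds 15 min before adding 75uM H3(1-25) peptide and 70uM acetyl-CoA.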
A number is an active result; [ ] = dose if it differs, or a comment. Calls follow the shape of the dose curve; as a rule, active = well fitted curve in the direction sought with a large enough effect; inconclusive = small, poorly fitted or top-dose-only effect, or another doubt; inactive = no such curve, though single readings can be large; an effect the other way counts as inactive or inconclusive.

For COc1ccc(CN2CSC(=S)N(Cc3ccccc3)C2)cc1 the results were GLP-1R agonist inactive, PTHR1 agonist inactive, GLP1R inv ag 10µM, GLP1R cytotox inconclusive, RGS4 inh inactive and GCN5L2 inh inactive.
Cc1cccc(NC(=O)c2cnc3sc(N4CCCC4)nn3c2=O)c1C was read as PTHR1 agonist inactive, GLP1R inv ag inactive, GLP1R cytotox inactive, RGS4 inh inactive and GCN5L2 inh inactive.
Screening CCOC(=O)c1ccc(S(=O)(=O)N2CCN(CCC#N)CC2)cc1 returned GLP-1R agonist inactive, PTHR1 agonist inactive, GLP1R inv ag inactive, GLP1R cytotox inactive, RGS4 inh inactive and GCN5L2 inh inactive.
`CC[n+]1c(-c2ccc(C)cc2)csc1Nc1c(C)n(C)n(-c2ccccc2)c1=O` gave GLP-1R agonist inactive, PTHR1 agonist inactive, GLP1R inv ag 8.9µM, GLP1R cytotox inactive, RGS4 inh inactive and GCN5L2 inh inactive.
Screening CC1=C(C(=O)N2CCCCCC2)CC(CC(=O)NCCN2CCOCC2)C(=O)N1Cc1ccc(C(C)(C)C)cc1 (stereo not given) returned GLP-1R agonist inactive, PTHR1 agonist inactive, GLP1R inv ag inactive and GLP1R cytotox inactive.
Screening O=C(CN1CCN(c2ccccc2)CC1)N1N=CCC1c1ccccc1 (stereo not given) returned GLP-1R agonist inactive, PTHR1 agonist inactive, GLP1R inv ag inactive, GLP1R cytotox inactive, RGS4 inh inactive and GCN5L2 inh inactive.
For COc1cc(F)ccc1-c1cc(C(=O)NCc2cccc(Cl)c2)[nH]n1 the results were GLP-1R agonist inactive, PTHR1 agonist inactive, GLP1R inv ag inconclusive and GLP1R cytotox inactive.
CC1=CC(C)(C)N(C(=O)c2ccccc2)c2ccc(C)cc21 was read as GLP-1R agonist inactive, PTHR1 agonist inactive, GLP1R inv ag inconclusive, GLP1R cytotox inactive, RGS4 inh inactive and GCN5L2 inh inactive.
Screening COc1ccc(S(=O)(=O)N2CCN(C(=O)NCc3ccccc3)CC2)cc1 returned GLP-1R agonist inactive, PTHR1 agonist inactive, GLP1R inv ag inactive, GLP1R cytotox inactive, RGS4 inh inactive and GCN5L2 inh inactive.
`CC1C(=O)C(C)C(c2cc(Cl)ccc2O)NC1c1cc(Cl)ccc1O` (stereo not given) gave GLP-1R agonist inactive, PTHR1 agonist inactive, GLP1R inv ag 5.62µM, GLP1R cytotox inconclusive, RGS4 inh inactive and GCN5L2 inh inactive.
For C=CCc1ccccc1OCC(O)CN1CCN(c2ccccc2)CC1 (stereo not given) the results were PTHR1 agonist inactive, GLP1R inv ag inconclusive, GLP1R cytotox inactive, RGS4 inh inactive and GCN5L2 inh inactive.
Screening O=C(NC1(Cc2ccccc2)CCN(CCCc2ccccc2)C1=O)c1ccccc1 (stereo not given) returned GLP-1R agonist inactive, PTHR1 agonist inactive, GLP1R inv ag 11µM, GLP1R cytotox inactive, RGS4 inh inactive and GCN5L2 inh inactive.
`CCN(CC)CCCn1c2c(c(SCC(=O)Nc3nc4ccccc4s3)nc1=O)CCC2` gave GLP-1R agonist inactive, PTHR1 agonist inactive, GLP1R inv ag inconclusive, GLP1R cytotox inconclusive, RGS4 inh inactive and GCN5L2 inh inactive.
For Cc1ccccc1NC(=O)/C=C/c1cccs1 the results were GLP-1R agonist inactive, PTHR1 agonist inactive, GLP1R inv ag inactive, GLP1R cytotox inactive, RGS4 inh inactive and GCN5L2 inh inactive.
O=C(NCCn1cc(SCc2ccc(C(F)(F)F)cc2)c2ccccc21)c1cccs1 was read as GLP-1R agonist inactive, PTHR1 agonist inactive, GLP1R inv ag 11µM, GLP1R cytotox inactive, RGS4 inh inactive and GCN5L2 inh inactive.
Screening Cc1ccc(SCC(=O)N2c3ccccc3Sc3ccccc32)cc1 returned GLP-1R agonist inactive, PTHR1 agonist inactive, GLP1R inv ag 7.9µM, GLP1R cytotox inactive, RGS4 inh inactive and GCN5L2 inh inactive.
CCc1ccc(-c2cc(C)no2)cc1S(=O)(=O)N1CCN(c2cccc(C)c2C)CC1 was read as GLP-1R agonist inactive, PTHR1 agonist inactive, GLP1R inv ag 7.94µM, GLP1R cytotox inactive, RGS4 inh inactive and GCN5L2 inh inactive.
CC(=O)Oc1ccccc1C(=O)NC(C)CCc1ccccc1 (stereo not given) was read as GLP-1R agonist inactive, PTHR1 agonist inactive, GLP1R inv ag inconclusive, GLP1R cytotox inactive, RGS4 inh inactive and GCN5L2 inh inactive.
For Cc1cc(C)cc(NS(=O)(=O)c2ccc3oc(=O)ccc3c2)c1 the results were GLP-1R agonist inactive, PTHR1 agonist inactive, GLP1R inv ag inconclusive, GLP1R cytotox inactive, RGS4 inh inactive and GCN5L2 inh inactive[0.501 µM].
Screening Cc1ccc(OCc2nc(-c3ccccn3)n[nH]2)cc1 returned GLP-1R agonist inactive, PTHR1 agonist inactive, GLP1R inv ag inconclusive, GLP1R cytotox 2.5µM, RGS4 inh inactive and GCN5L2 inh inactive.
Screening Cc1cc(O)cc(O)c1-c1onc(C(F)(F)F)c1-c1cscn1 returned GLP-1R agonist inactive, PTHR1 agonist inactive, GLP1R inv ag 7.94µM, GLP1R cytotox inactive, RGS4 inh inactive and GCN5L2 inh inactive.
For C#Cc1ccc(C(=O)Nc2ccc(N3CCC(C)CC3)c(C(N)=O)c2)cc1 the results were GLP-1R agonist inactive, PTHR1 agonist inactive, GLP1R inv ag 8.9µM, GLP1R cytotox inactive, RGS4 inh inactive and GCN5L2 inh inactive.
For O=C(Nc1ccc(Cl)c(S(=O)(=O)N2CCOCC2)c1)C1CCC1 the results were GLP-1R agonist inactive, PTHR1 agonist inactive, GLP1R inv ag inactive, GLP1R cytotox inactive, RGS4 inh inactive and GCN5L2 inh inactive.
Screening Cc1ccc2nc(-c3ccc(NC(=S)NC4CC(C)(C)NC(C)(C)C4)cc3)sc2c1 returned GLP-1R agonist inactive, PTHR1 agonist inactive, GLP1R inv ag 5µM, GLP1R cytotox inconclusive, RGS4 inh inactive and GCN5L2 inh inactive.
For CC(C)C[C@H](N)C(=O)N[C@H](C(=O)N[C@@H](CCCN=C(N)N)C(=O)N[C@H](CS)C(=O)NCC(=O)N[C@@H](CCCCN)C(=O)N[C@@H](Cc1cnc[nH]1)C(=O)N[C@@H](CO)C(=O)N[C@@H](CCCN=C(N)N)C(=O)O)C(C)C the results were GCN5L2 inh inactive.
Screening O=C(CCl)N1N=C(c2ccco2)CC1c1ccco1 (stereo not given) returned GLP-1R agonist inactive, PTHR1 agonist inactive, GLP1R inv ag 2.2µM, GLP1R cytotox inconclusive, RGS4 inh inconclusive and GCN5L2 inh inactive.
